For 21 molecules, growth results are on record in PubChem BioAssay (NCI).

Common to all, as to experiment: NCI-60 one-dose screen, 48 h (100 = growth as untreated, 0 = no growth, -100 = all killed)
One experiment has as its system T-47D breast. The conditions noted are these: 10 µM.
In another experiment the test system is BT-549 breast. The conditions noted are these: 10 µM.
The subject of a further experiment is MDA-MB-435 melanoma. The conditions noted are these: 10 µM.
A further experiment deals with SW-620 colon. The conditions noted are these: 10 µM.
The next experiment has as its system MCF7 breast. The conditions noted are these: 10 µM unless noted.
The next experiment deals with HCT-116 colon. The conditions noted are these: 10 µM.
In the next experiment the test system is KM12 colon. The conditions noted are these: 10 µM.
For a further experiment, the system named is HCC-2998 colon. The conditions noted are these: 10 µM.

Molecules are shown by their SMILES. The panel holds about 83,000 compounds, 20% with a hit somewhere; the sample as a whole holds those more often.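 Negative percent growth values reflect cell death: -40 means 40% of the cells present at the start died, and -100 means all died.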 Unmarked numbers belong to inactive results. Activity calls are given as the source filed them. Rule for the calls: active = growth percent below 10; inactive = the rest.

Consider `CN(c1ccccc1)c1ncnc2c1ncn2C`, for which the growth in the experiment with T-47D breast is 100%; with BT-549 breast, 101%; in the experiment on MDA-MB-435 melanoma, 106%; in the experiment on SW-620 colon it was 97.9%; in the experiment on MCF7 breast, 97.8%; in the experiment on HCT-116 colon it was 104%. The growth with KM12 colon is 108%.

Turning to `CCOc1ccc(Br)cc1/C=N\N=C\c1cc(Br)ccc1OCC`, the growth in the experiment on T-47D breast is 93%; in the experiment on BT-549 breast it was 108%; with MDA-MB-435 melanoma it was 103%; in the experiment on SW-620 colon it was 101%; in the experiment on MCF7 breast it was 101%; with HCT-116 colon, 97.8%. Besides, the growth with KM12 colon was 94.2%.

Turning to `Cn1cnc2nc(Cl)nc(Cl)c21`, the growth with T-47D breast was 56.7%; in the experiment on BT-549 breast, -28.5% (active); with MDA-MB-435 melanoma, -20.5% (active); with SW-620 colon, 22.2%; in the experiment with MCF7 breast, 16.7%; in the experiment on HCT-116 colon, 3.41% (active). For the same molecule, the growth in the experiment on KM12 colon was -40.8% (active).

On to `CCCCCCCCOC(=O)c1ccccn1`, for which the growth in the experiment on T-47D breast was 96.4%; in the experiment on BT-549 breast, 94.5%; with MDA-MB-435 melanoma, 116%; in the experiment with SW-620 colon, 98.3%; with MCF7 breast it was 96.2%; in the experiment on HCT-116 colon, 94.2%. Moreover, the growth with KM12 colon was 103%.

Consider `CC(C)(C)c1cc(O)c(C(C)(C)C)cc1O`, for which the growth was 95% in the experiment on T-47D breast; 81.3% with BT-549 breast; 91.9% in the experiment on MDA-MB-435 melanoma; 97% in the experiment on SW-620 colon; 83.7% with MCF7 breast; 86.6% in the experiment with HCT-116 colon. For the same molecule, the growth with KM12 colon was 101%.

`O=[N+]([O-])c1ccc(S(=O)(=O)NN=C2CCCCC2)cc1`: the growth in the experiment on T-47D breast is 107%; with BT-549 breast it was 95.5%; in the experiment with MDA-MB-435 melanoma, 114%; in the experiment on SW-620 colon, 114%; with MCF7 breast, 102%; in the experiment on HCT-116 colon, 97.8%. In addition, the growth in the experiment on KM12 colon was 110%.

Take `CC1NC(=O)NC1CCCCCC(=O)O` (configuration not stated): the growth in the experiment with T-47D breast was 101%; in the experiment with BT-549 breast, 105%; in the experiment on MDA-MB-435 melanoma, 117%; in the experiment with SW-620 colon it was 105%; in the experiment with MCF7 breast, 99.8%; with HCT-116 colon, 105%. Besides, the growth with KM12 colon is 98.7%.

Take `CC(=O)c1cc2c(cc1F)C(C)(C)CCC2(C)C`: the growth was 109% in the experiment on T-47D breast; 101% in the experiment on BT-549 breast; 106% in the experiment on MDA-MB-435 melanoma; 102% with SW-620 colon; 101% with MCF7 breast; 94.4% in the experiment with HCT-116 colon. Further, the growth in the experiment on KM12 colon is 107%.

For `CCC(C)(C)C1CCC(O)CC1` (configuration not stated), the growth with T-47D breast is 97.5%; in the experiment with BT-549 breast, 96.6%; with MDA-MB-435 melanoma it was 112%; in the experiment on SW-620 colon it was 101%; in the experiment with MCF7 breast, 104%; in the experiment on HCT-116 colon, 98.9%. The growth in the experiment on KM12 colon was 96%.

As to `CC(=O)OC(C(=O)O)c1ccccc1` (configuration not stated), the growth was 118% in the experiment with T-47D breast; 122% in the experiment with BT-549 breast; 105% in the experiment with MDA-MB-435 melanoma; 101% in the experiment with SW-620 colon; 108% in the experiment on HCT-116 colon; 96.3% in the experiment with HCC-2998 colon. In addition, the growth in the experiment with KM12 colon is 106%.

As to `C=CCNc1ccccc1`, the growth in the experiment with T-47D breast was 103%; with BT-549 breast, 99%; with MDA-MB-435 melanoma it was 119%; in the experiment with SW-620 colon, 106%; with MCF7 breast, 87.4%; in the experiment on HCT-116 colon, 92.4%. Besides, the growth in the experiment on KM12 colon was 109%.

As for `O=[N+]([O-])c1cccc2nsnc12`, the growth in the experiment on T-47D breast was 103%; in the experiment on MDA-MB-435 melanoma, 111%; with SW-620 colon it was 104%; in the experiment on MCF7 breast it was 93.5%; in the experiment with HCT-116 colon it was 99.1%; with HCC-2998 colon, 111%. In addition, in the experiment with KM12 colon, the growth was 104%.

As to `COc1cccc(COC(=O)Nc2ccccc2)c1OC`, the growth in the experiment on T-47D breast is 93.1%; in the experiment with MDA-MB-435 melanoma, 91.7%; in the experiment on SW-620 colon, 114%; in the experiment with MCF7 breast it was 97.6%; with HCT-116 colon, 104%; in the experiment with HCC-2998 colon it was 102%. Besides, the growth with KM12 colon is 106%.

Turning to `CCC(=O)Oc1ccc(OC)cc1`, the growth with T-47D breast is 101%; with MDA-MB-435 melanoma it was 106%; with SW-620 colon, 102%; in the experiment on MCF7 breast, 102%; in the experiment with HCT-116 colon it was 107%; with HCC-2998 colon, 114%. In addition, the growth in the experiment on KM12 colon was 106%.

In the case of `O=C1C=CC2=C3c4cc(O)c(O)cc4CC3(O)COC2=C1O` (configuration not stated), the growth in the experiment with T-47D breast is 113%; with MDA-MB-435 melanoma it was 111%; in the experiment on SW-620 colon, 101%; with MCF7 breast it was 98.1%; in the experiment on HCT-116 colon it was 99%; in the experiment with HCC-2998 colon it was -35.6% (active). For the same molecule, in the experiment with KM12 colon, the growth was 114%.

As for `CC1OC(Oc2c(-c3ccc(O)c(O)c3)oc3cc(O)cc(O)c3c2=O)C(O)C(O)C1O` (configuration not stated), the growth was 105% in the experiment on T-47D breast; 111% in the experiment on MDA-MB-435 melanoma; 99.8% in the experiment on SW-620 colon; 101% in the experiment on MCF7 breast; 105% with HCT-116 colon; 110% with HCC-2998 colon. In addition, in the experiment with KM12 colon, the growth was 102%.

For the molecule `O=C(NCO)c1ccccc1`, the growth was 102% in the experiment with T-47D breast; 108% with MDA-MB-435 melanoma; 103% with SW-620 colon; 101% with MCF7 breast; 105% with HCT-116 colon; 111% in the experiment on HCC-2998 colon. Further, the growth with KM12 colon was 102%.

As for `CCCC[P+](c1ccccc1)(c1ccccc1)c1ccccc1`, the growth in the experiment on T-47D breast was 26.5%; in the experiment with BT-549 breast, 17.8%; in the experiment on SW-620 colon it was 64.5%; in the experiment with MCF7 breast, 24.1%; with HCT-116 colon, 39.2%; in the experiment with HCC-2998 colon it was 32.2%. The growth in the experiment with KM12 colon is 23.2%.

Regarding `O=S(=O)(O)c1ccc(O)c2ccccc12`, the growth in the experiment with T-47D breast was 99.4%; with MDA-MB-435 melanoma, 113%; in the experiment with SW-620 colon, 97.3%; in the experiment with MCF7 breast, 94.3%; in the experiment with HCT-116 colon, 98.4%; in the experiment with HCC-2998 colon it was 114%. In addition, the growth in the experiment on KM12 colon was 102%.

Turning to `NC(=O)NC(=O)c1ccc(Cl)cc1`, the growth in the experiment on T-47D breast is 96.9%; with MDA-MB-435 melanoma, 102%; with SW-620 colon, 102%; with MCF7 breast it was 95.4%; in the experiment on HCT-116 colon, 87.9%; in the experiment with HCC-2998 colon it was 111%. Moreover, the growth in the experiment with KM12 colon is 110%.

On to `CC(=O)OCC(=O)[C@@]1(O)CC[C@H]2[C@@H]3CC[C@@H]4C[C@H](O)CC[C@]4(C)[C@H]3C(=O)C[C@@]21C`, for which the growth is 108% with T-47D breast; 103% in the experiment with MDA-MB-435 melanoma; 103% with SW-620 colon; 108% with MCF7 breast; 99.9% in the experiment with HCT-116 colon; 97.5% with HCC-2998 colon. Besides, the growth with KM12 colon is 112%.
